Inconclusive results are not listed. Calls of active or inactive are those of the source. The call rests on the fitted dose curve; in most records, active means well fitted curve in the direction sought with a large enough effect; inconclusive means small, poorly fitted or top-dose-only effect, or another doubt; inactive means no such curve, though single readings can be large; an effect the other way counts as inactive or inconclusive.
Key:
[1] = target: Glutathione peroxidase 1 (Homo sapiens) (UniProt P07203); experiment: Primary qHTS Assay for Inhibitors of Recombinant Selenoprotein Glutathione Peroxidase 1 (GPX1) (AID 1845191); further: nearly all actives have a fitted effect of over 65% in size; on activity, negative = inhibition: on the % scale 0 is the no-effect control and ±100 the full control effect
Procedure, shortened: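 GR-coupled assay: compounds preincubated 30 min at room temperature with GPX1, then reaction started with CHP; final 10 nM GPX1, 1 mM GSH, 0.5 mM CHP, 0.5 mM NADPH, 100 nM GR, 0.01% BSA, pH 7.5 Tris buffer. NADPH fluorescence (340/450 nm) read at 0 and 15 min.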

[2] = target: Phospholipid hydroperoxide glutathione peroxidase GPX4 (Homo sapiens) (UniProt P36969); experiment: Primary qHTS Assay for Inhibitors of Recombinant Selenoprotein Glutathione Peroxidase 4 (GPX4) (AID 1845192); further: nearly all actives have a fitted effect of over 65% in size
Procedure, shortened: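 GR-coupled assay: recombinant GPX4 preincubated 30 min with compound at room temperature; final 200 nM GPX4, 1 mM GSH, 0.5 mM cumene hydroperoxide, 0.5 mM NADPH, 100 nM GR, 0.01% BSA, pH 7.5 Tris. NADPH fluorescence (340/450 nm) read at 0 and 15 min.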

[3] = target: Luciferin 4-monooxygenase (Photinus pyralis) (UniProt P08659); experiment: Primary firefly luciferase (FLuc) qHTS assay for identification of artifact compounds. (AID 1845220); further: nearly all actives have a fitted effect of over 60% in size; further: potency means the concentration at half of the fitted maximal effect
Procedure, shortened: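 Titrated compounds were incubated 15 min at RT, protected from light, with luciferin and ATP at 10 uM; reaction started with 10 nM FLuc, luminescence imaged at 5 min, and concentration-response fitted by Hill equation.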

[4] = Primary fluorescence-based thiol-reactive (MSTI) qHTS assay for identification of artifact compounds. (AID 1845221);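 further: series mostly up to about 54 µM; thiol-reactive compounds lower the probe fluorescence signal; nearly all actives have a fitted effect of over 65% in size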
Procedure, shortened: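 Probe: MSTI 4 uM, PBS pH 7.4, 2% DMSO. Incubation 1 h, RT, light-protected. Readout fluorescence 525/598 nm.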

[5] = tested on: Nanoluciferase (engineered Oplophorus gracilirostris luciferase); experiment: Primary Nanoluciferase (NLuc) qHTS assay for identification of artifact compounds. (AID 1845222);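 further: NLuc secreted into diluted conditioned medium of S16 cells; series mostly up to about 54 µM; 0% = DMSO and -100% = no enzyme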
Procedure, shortened: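 qHTS format, against NLuc in S16 cell-conditioned medium. Nano-Glo substrate 1:100 was added after 15 min at room temperature. Luminescence was taken after a further 5 min.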

[6] = Primary redox qHTS assay for identification of artifact compounds. (AID 1845223);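 further: 0% = DMSO and 100% = reference compound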
Procedure, shortened: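 Amplex Red (25 uM) and HRP (250 mU/mL) in HBSS, with compounds for 15 min, then 250 uM DTT for 30 min, room temperature, dark. Fluorescence 525/598 nm read; normalized to DMSO and 10 uM DA3003; Hill fit.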

Phospholipid hydroperoxide glutathione peroxidase GPX4 (Homo sapiens), sequence (P36969 whole entry, looked up): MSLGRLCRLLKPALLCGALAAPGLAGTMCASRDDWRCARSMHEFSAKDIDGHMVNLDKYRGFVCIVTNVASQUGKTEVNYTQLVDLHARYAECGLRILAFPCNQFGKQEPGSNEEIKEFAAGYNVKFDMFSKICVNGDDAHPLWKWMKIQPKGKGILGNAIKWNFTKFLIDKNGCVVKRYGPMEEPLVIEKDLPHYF
Glutathione peroxidase 1 (Homo sapiens), sequence (P07203 whole entry, looked up): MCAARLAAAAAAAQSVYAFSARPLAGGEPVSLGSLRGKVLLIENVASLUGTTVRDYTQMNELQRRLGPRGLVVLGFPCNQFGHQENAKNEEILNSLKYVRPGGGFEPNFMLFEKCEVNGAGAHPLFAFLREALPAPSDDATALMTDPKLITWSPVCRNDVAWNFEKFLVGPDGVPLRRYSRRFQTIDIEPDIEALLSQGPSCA

C[C@@H]1C[C@@H](O)[C@@]23CO[C@]2(CO)CCC[C@@H]3[C@@]12C[C@@H](c1ccoc1)OC2=O
inactive: Potency [1] | Potency [2] | Potency [3] | Potency [4] | Potency [5] | Potency [6]

CC(C)/C=C1/NC(=O)C(C(C)C)n2c1nc1c(O)cccc1c2=O (stereo not given)
inactive: Potency [1] | Potency [2] | Potency [3] | Potency [4] | Potency [5] | Potency [6]

CCC[C@H](N[C@@H](C)C(=O)N1[C@H](C(=O)O)C[C@@H]2CCCC[C@@H]21)C(=O)O
inactive: Potency [1] | Potency [2] | Potency [3] | Potency [4] | Potency [5] | Potency [6]

COc1ccccc1CN[C@H]1CCCN[C@H]1c1ccccc1
inactive: Potency [1] | Potency [2] | Potency [3] | Potency [4] | Potency [5] | Potency [6]

CC1(C)CC[C@]2(C(=O)O)CC[C@]3(C)C(=CCC4[C@@]5(C)C[C@@H](O)[C@H](O)[C@@](C)(CO)C5CC[C@]43C)C2C1 (stereo not given in full)
inactive: Potency [1] | Potency [2] | Potency [3] | Potency [4] | Potency [5] | Potency [6]

COc1cc(C2CC(=O)Nc3c2cc(Br)c2ccccc32)cc(OC)c1OC (stereo not given)
inactive: Potency [1] | Potency [2] | Potency [3] | Potency [4] | Potency [5] | Potency [6]

C=C(C)[C@@]1(O)C[C@@]2(C)C(=CC1=O)CC[C@@H](O)[C@@H]2C
inactive: Potency [1] | Potency [2] | Potency [3] | Potency [4] | Potency [5] | Potency [6]

C=C1CCC[C@]2(C)CC[C@@](O)(C(=C)C(=O)O)C[C@@H]12
inactive: Potency [1] | Potency [2] | Potency [3] | Potency [4] | Potency [5] | Potency [6]

Cc1nnc(-c2sc(NC(=O)[C@H](C(C)C)n3c(=O)[nH]c4ccccc4c3=O)nc2C)o1
inactive: Potency [1] | Potency [2] | Potency [3] | Potency [4] | Potency [5] | Potency [6]

CCC1OC(=O)C(C)CC(C)C(=O)/C(C)=C/C(C)C(=O)/C=C/C1(C)O (stereo not given)
inactive: Potency [1] | Potency [2] | Potency [3] | Potency [4] | Potency [5] | Potency [6]

NC(=O)[C@@H]1CC[C@H](c2ccc(OCc3ccccc3F)cc2)N1
active: Potency [3] 10.7 µM
inactive: Potency [1] | Potency [2] | Potency [4] | Potency [5] | Potency [6]

O=C(/C=C/c1ccc(O)cc1)OC[C@H]1O[C@@H](O/C(=C\c2ccccc2)C(=O)O)[C@H](O)[C@@H](O)[C@@H]1O
inactive: Potency [1] | Potency [2] | Potency [3] | Potency [4] | Potency [5] | Potency [6]

C[C@H]1/C=C/C=C/C=C/C=C/C=C/[C@@H](O)[C@H](C(=O)O)[C@H](O)C[C@H](O)CCC[C@H](O)C[C@H](O)C[C@H](O)[C@@H](C)C(=O)O[C@@H]1C
inactive: Potency [1] | Potency [2] | Potency [3] | Potency [4] | Potency [5] | Potency [6]

CC(C)=CC1C[C@](C)(O)[C@@H]2[C@H]3CCC4[C@@]5(C)CC[C@H](O[C@@H]6OC[C@H](O)[C@H](O[C@@H]7O[C@H](CO[C@@H]8O[C@H](CO)[C@@H](O)[C@H](O)[C@H]8O)[C@@H](O)[C@H](O)[C@H]7O)[C@H]6O[C@@H]6O[C@@H](C)[C@H](O)[C@@H](O)[C@H]6O)C(C)(C)[C@@H]5CC[C@@]4(C)[C@@]34CO[C@@]2(C4)O1 (stereo not given in full)
inactive: Potency [1] | Potency [2] | outcome [3] inactive [at 11.6 µM] | activity change, negative = thiol reactive [4] 458% [at 11.5 µM] | activity, negative = inhibition [5] 4.79% [at 11.6 µM] | redox activity (% of DA3003) [6] 14.6% [at 11.5 µM]

COc1cc(C(CO)CO[C@@H]2O[C@H](CO)[C@@H](O)[C@H](O)[C@H]2O)ccc1O (stereo not given in full)
inactive: Potency [1] | Potency [2] | Potency [3] | Potency [4] | Potency [5] | Potency [6]

NC(=O)C(O[C@@H]1O[C@H](CO[C@@H]2O[C@H](CO)[C@@H](O)[C@H](O)[C@H]2O)[C@@H](O)[C@H](O)[C@H]1O)c1ccccc1 (stereo not given in full)
inactive: Potency [1] | Potency [2] | Potency [3] | Potency [4] | Potency [5] | Potency [6]

CC(=O)O[C@@]1(C)[C@@H]2CC(=C(C)C)C(=O)C[C@@]2(C)CC[C@H]1OC(=O)C1(C)OC1C (stereo not given in full)
inactive: Potency [1] | Potency [2] | Potency [3] | Potency [4] | Potency [5] | Potency [6]

Oc1ccccc1-c1cc(-c2ccccc2F)[nH]n1
active: Potency [3] 1.69 µM
inactive: Potency [1] | Potency [2] | Potency [4] | Potency [5] | Potency [6]

COc1cc(C2OCC3(O)C(c4ccc(O[C@@H]5O[C@H](CO)[C@@H](O)[C@H](O)[C@H]5O)c(OC)c4)OCC23O)ccc1O (stereo not given in full)
inactive: Potency [1] | Potency [2] | Potency [3] | Potency [4] | Potency [5] | Potency [6]

CC[C@H]1OC(=O)[C@H](C)C(=O)[C@H](C)[C@@H](OC2O[C@H](C)C[C@H](N(C)C)[C@H]2O)[C@@H](C)C[C@@H](C)C(=O)/C=C/[C@]1(C)O (stereo not given in full)
inactive: Potency [1] | Potency [2] | Potency [3] | Potency [4] | Potency [5] | Potency [6]

Source: PubChem BioAssay (NCATS)
